Measured values taken from PubChem BioAssay AID652197 (Broad Institute, 2013).
Values joined by “and” are separate entries in the source; they are usually repeats but may differ in a detail not shown here. Equal values may be shown once. About 500 (0.15%) of roughly 340,000 compounds were called active.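 Rule for the calls: active = mean replicate inhibition of at least 30%, or all replicates individually reaching that 30% level; inactive = mean below 30% and not every replicate reaching it.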 Shown is part of a subset that was picked to be rich in actives.

These molecules were tested against Endoplasmic reticulum aminopeptidase 1 (Homo sapiens) (UniProt Q9NZ08) (assay: inhibition of ERAP1 peptide trimming enzyme – biochemical, single point, plate reader, primary screen (AID 652197;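 note: 0% = neutral control wells and 100% = L-leucinethiol positive control wells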)). Details: recombinant ERAP1, Leu-AMC fluorescence, 60 min; at 10.7 µM; hits give high values.
Endoplasmic reticulum aminopeptidase 1 (Homo sapiens), sequence (Q9NZ08 whole entry, looked up): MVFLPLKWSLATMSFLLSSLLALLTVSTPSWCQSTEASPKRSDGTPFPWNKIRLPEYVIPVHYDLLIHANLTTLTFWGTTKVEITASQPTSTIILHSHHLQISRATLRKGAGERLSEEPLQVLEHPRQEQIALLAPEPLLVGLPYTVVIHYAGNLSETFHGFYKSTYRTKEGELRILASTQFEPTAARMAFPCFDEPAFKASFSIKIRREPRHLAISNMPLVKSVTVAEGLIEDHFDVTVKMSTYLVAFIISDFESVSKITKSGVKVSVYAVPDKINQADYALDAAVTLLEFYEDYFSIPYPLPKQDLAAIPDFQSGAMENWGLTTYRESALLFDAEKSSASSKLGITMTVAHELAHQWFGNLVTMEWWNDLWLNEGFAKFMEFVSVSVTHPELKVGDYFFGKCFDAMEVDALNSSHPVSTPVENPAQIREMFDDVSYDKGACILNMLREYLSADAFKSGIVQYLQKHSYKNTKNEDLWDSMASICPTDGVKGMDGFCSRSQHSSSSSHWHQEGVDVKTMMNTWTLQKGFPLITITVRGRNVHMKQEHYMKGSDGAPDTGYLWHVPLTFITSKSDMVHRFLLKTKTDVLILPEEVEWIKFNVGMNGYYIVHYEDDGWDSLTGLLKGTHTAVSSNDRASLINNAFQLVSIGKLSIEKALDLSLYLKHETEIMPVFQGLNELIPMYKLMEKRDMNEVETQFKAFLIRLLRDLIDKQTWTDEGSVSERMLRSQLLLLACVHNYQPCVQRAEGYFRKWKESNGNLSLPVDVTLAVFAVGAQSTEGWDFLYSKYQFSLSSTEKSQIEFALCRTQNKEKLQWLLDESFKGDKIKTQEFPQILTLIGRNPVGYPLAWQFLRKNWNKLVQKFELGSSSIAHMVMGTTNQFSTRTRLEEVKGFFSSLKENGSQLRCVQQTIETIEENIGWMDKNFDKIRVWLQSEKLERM

SMILES	inhibition
COc1ccccc1S(=O)(=O)N[C@@H]1CC[C@H](CC(=O)N2CCOCC2)O[C@@H]1CO	-0.783% (inactive)
COc1ccc(NC(=O)Nc2ccc3c(c2)C(=O)N([C@@H](C)CO)C[C@@H](C)[C@H](CN(C)S(=O)(=O)c2cccs2)O3)cc1	2.02% (inactive)
CC(C)C#Cc1cnc2c(c1)C(=O)N([C@H](C)CO)C[C@H](C)[C@@H](CN(C)C(=O)Nc1cc(F)ccc1F)O2	1.03% (inactive)
O=C(C[C@H]1CC[C@H]2NC[C@@H](O)COC[C@@H]2O1)NCCN1CCCC1	1.06% (inactive)
Cc1noc(C)c1S(=O)(=O)Nc1ccc2c(c1)C(=O)N([C@H](C)CO)C[C@H](C)[C@H](CN(C)C(=O)CCC(F)(F)F)OCCCC[C@H](C)O2	0.261% (inactive)
Cc1ccc(S(=O)(=O)CCC(=O)OCC(=O)NCCc2ccc(S(N)(=O)=O)cc2)cc1	-0.437% (inactive)
CO[C@@H]1CN(C)C(=O)c2cc(NC(=O)C3CCOCC3)ccc2OC[C@H](C)N(Cc2cccnc2)C[C@H]1C	0.791% (inactive)
Cc1ccc(-c2ccccc2[C@H]2[C@@H](C#N)N(c3ncc(-c4ccccc4)s3)[C@@H]2CO)cc1	-2.75% (inactive)
Cc1ccccc1S(=O)(=O)N1[C@H](C#N)[C@H](c2ccccc2)[C@@H]1CO	1.23% (inactive)
CO[C@@H]1CN(C)C(=O)c2cc(NC(=O)NC3CCCCC3)ccc2OC[C@@H](C)N(C(C)=O)C[C@H]1C	1.39% (inactive)
COc1ccc(C(=O)NCc2nnc(SCC(=O)NC3=NCCS3)n2C)cc1	1.94% (inactive)
O=C(O)c1[nH]c2ccccc2c1C(c1cccc(O)c1)c1c(C(=O)O)[nH]c2ccccc12	34.8% (active)
O=C(Cc1ccccn1)N[C@H]1CC[C@H](CCn2cc(-c3ccc(F)cc3)nn2)O[C@H]1CO	-3.36% (inactive)
Cc1ccccc1NC(=O)Cc1nc(COC(=O)CNC(=O)c2ccc(Cl)cc2Cl)cs1	-1.49% (inactive)
Nc1nc(NCC(=O)O)nc(N2CCCCCC2)c1[N+](=O)[O-]	4.98% (inactive)
CN1c2ccc(Br)cc2[C@@H]2[C@@H](CCN2S(=O)(=O)c2ccc(F)cc2)[C@@H]1CO	-0.368% (inactive)
COc1ccc(CCOC(=O)CNC(=O)c2ccc(Cl)cc2Cl)cc1	37.4% (active)
O=C(C[C@H]1CC[C@H]2[C@@H](COC[C@H](O)CN2S(=O)(=O)c2cccc(F)c2)O1)NC1CCC1	-1.89% (inactive)
Cc1ccc(S(=O)(=O)Nc2ccc3c(c2)C(=O)N([C@@H](C)CO)C[C@@H](C)[C@H](CN(C)C(=O)NC(C)C)OCCCC[C@H](C)O3)cc1	-4.09% (inactive)
CC(C)c1cn(CC[C@@H]2CC[C@@H](NC(=O)C3CC3)[C@H](CO)O2)nn1	-4.66% (inactive)
COc1ccc2c(c1)c(=Cc1ccc(N(C)C)cc1)c1cc(-c3ccccc3)[n+](C)n12	48.3% (active)
O=C(C[C@H]1C[C@@H]2c3cc(NS(=O)(=O)c4ccc(F)cc4)ccc3O[C@@H]2[C@H](CO)O1)NCc1cccc(F)c1	-2.83% (inactive)
CC(C)NC(=O)N1[C@H](CO)[C@H](c2ccccc2)C12CN(C(=O)Cc1cccnc1)C2	0.883% (inactive)

SMILES	inhibition
COc1ccc(-c2ccc([C@@H]3[C@H](CN(C)S(C)(=O)=O)N[C@@H]3CO)cc2)cc1	-0.559% (inactive)
O=C1CNC[C@H]2[C@@H](c3ccc(C4=CCCC4)cc3)[C@@H](CO)N12	-1.67% (inactive)
CCCNC(=O)Nc1ccc2c(c1)C(=O)N(C)C[C@H](OC)[C@H](C)CN[C@@H](C)CO2	-2.85% (inactive)
C[C@@H]1CN([C@H](C)CO)C(=O)c2cc(NC(=O)c3ccncc3)ccc2O[C@@H](C)CCCCO[C@@H]1CN(C)CC1CC1	-0.674% (inactive)
CCC(=O)N1CC2(C1)[C@@H](c1ccc(C3=CCCC3)cc1)[C@@H](CO)N2C(=O)COC	-3.58% (inactive)
COc1ccc(S(=O)(=O)Nc2ccc3c(c2)C(=O)N([C@@H](C)CO)C[C@H](C)[C@H](CN(C)S(=O)(=O)c2c(C)noc2C)OCCCC[C@@H](C)O3)cc1	-3.22% (inactive)
O=C1C(Cl)=C(Oc2ccccc2)C(=O)c2ccccc21	4.33% (inactive)
CCCNC(=O)Nc1ccc2c(c1)OC[C@H](C)N(CCC(F)(F)F)C[C@H](C)[C@@H](OC)CN(C)C2=O	1.36% (inactive)
Cc1noc(C)c1S(=O)(=O)Nc1cccc2c1O[C@@H](CN(C)S(=O)(=O)c1cn(C)cn1)[C@@H](C)CN([C@H](C)CO)C2=O	1.15% (inactive)
COc1ccc(NC(=O)N(C)C[C@@H]2OCCCC[C@H](C)Oc3ccc(NS(=O)(=O)c4cccs4)cc3C(=O)N([C@@H](C)CO)C[C@@H]2C)cc1	-4.78% (inactive)
O=C(NC1=CC(=O)c2ccccc2C1=O)c1ccccc1	2.97% (inactive)
Cc1nc2ccc(N)nc2nc1C	31.2% (active)
O=C(Nc1ccc(F)cc1)N[C@H]1CC[C@H](CCn2cc(C3(O)CCCC3)nn2)O[C@@H]1CO	-1.65% (inactive)
O=C(NCCCNCc1ccccc1)c1ccc(/C=N/O)nc1	4.32% (inactive)
O=C(Nc1cc(F)ccc1F)N[C@H]1CC[C@@H](CCn2cc(C3CCCC3)nn2)O[C@@H]1CO	0.545% (inactive)
CCCc1nc(-c2cc3cc(C)ccc3[nH]c2=O)no1	55.1% (active)
C[C@@H]1CN([C@@H](C)CO)C(=O)c2cc(NC(=O)Nc3ccc(F)cc3)ccc2O[C@H]1CN(C)CC1CCCCC1	-0.385% (inactive)
COc1ccc2c3c(n(C)c2c1)[C@@H](CO)N(C(=O)CN1CCOCC1)CC31CCN(C(=O)C2CC2)CC1	-0.976% (inactive)
COc1ccc(NC(=O)N2CC(=O)N3[C@H](CO)[C@@H](c4ccc(C#CCC5CCCC5)cc4)[C@H]3C2)cc1	-1.79% (inactive)
COC(=O)/C=C\C(=O)Nc1cccc([N+](=O)[O-])c1	33.8% (active)
O=C(NCC[C@@H]1CC[C@@H](NS(=O)(=O)c2ccc(Cl)cc2)[C@@H](CO)O1)c1ccccc1F	-2.75% (inactive)
CO[C@@H]1CC[C@@H]2CCOc3ccc(C#N)cc3C(=O)N(C)C[C@@H](OC)[C@@H](C)C(=O)N(C)C[C@H]1O2	-4.56% (inactive)
CO[C@H]1CN(C)C(=O)c2ccc(NC(=O)CC(F)(F)F)cc2OC[C@H](C)N(C(=O)C2CC2)C[C@H]1C	1.15% (inactive)

SMILES	inhibition
C[C@H]1CN([C@@H](C)CO)C(=O)c2cc(NS(=O)(=O)c3cccs3)ccc2O[C@@H]1CN(C)C(=O)Nc1ccccc1	-2.47% (inactive)
CN(C)C(=O)C[C@@H]1C[C@H]2c3cc(NC(=O)Nc4ccccc4F)ccc3O[C@H]2[C@@H](CO)O1	-1.15% (inactive)
CN(c1ccccc1)S(=O)(=O)c1cc(C(=O)OCC(=O)N2CCN(C(=O)c3ccco3)CC2)ccc1Cl	60.1% (active)
C[C@H]1CN([C@@H](C)CO)C(=O)Cc2cc(NC(=O)c3ccncc3)ccc2O[C@@H]1CN(C)C(=O)Nc1ccccc1	1.04% (inactive)
CN(C)C(=O)c1cccc(-c2ccc([C@H]3[C@H]4CN(C(=O)Cc5ccccc5)CC(=O)N4[C@H]3CO)cc2)c1	1.83% (inactive)
CC(=O)N(C1=C(Cl)C(=O)c2ccccc2C1=O)c1ccc(C(=O)O)cc1	84.4% (active)
N#Cc1c(N2CCCCC2)nc(N)c2c(N)nc(SCC(=O)O)cc12	46.5% (active)
C[C@@H]1CN([C@@H](C)CO)C(=O)c2cc(C#CC3CCCCC3)cnc2O[C@H]1CN(C)C(=O)Cc1ccccn1	4.3% (inactive)
C[C@H]([C@@H](O)[C@@H](O)[C@@H](C)C(C)(C)C)[C@H]1CC[C@H]2C3CC[C@H]4C[C@H](OS(=O)(=O)O)[C@@H](OS(=O)(=O)O)C[C@]4(C)[C@H]3CC[C@]12C (some centres undefined)	51.7% (active)
CN1CCN(C(=O)C[C@H]2CC[C@@H]3[C@H](COC[C@@H](O)CN3CC3CCCC3)O2)CC1	4.35% (inactive)
NCC[C@H]1CC[C@H](NC(=O)C2CC2)[C@@H](CO)O1	2.22% (inactive)
O=C(Nc1cccc(Cl)c1)N[C@@H]1CC[C@@H](CCNC(=O)C2CCOCC2)O[C@@H]1CO	-1.57% (inactive)
CCCNC(=O)C[C@H]1C[C@H]2c3cc(NC(=O)COC)ccc3O[C@H]2[C@H](CO)O1	0.774% (inactive)
O=C(C[C@@H]1C=C[C@H](NC(=O)C2CCC2)[C@@H](CO)O1)NCC1CC1	0.604% (inactive)
CCCC#Cc1ccc([C@H]2[C@H]3CN(C(=O)c4cccnc4)CC(=O)N3[C@H]2CO)cc1	-1.39% (inactive)
C[C@H](CO)N1C[C@H](C)[C@H](CN(C)C(=O)c2ccccc2)OCCCC[C@H](C)Oc2ccc(N(C)C)cc2C1=O	1.85% (inactive)
Cc1ccc(-c2ccc(C3[C@H]4CNC[C@@H]3N4S(=O)(=O)c3ccccc3C)cc2)cc1 (some centres undefined)	1.57% (inactive) and -0.081% (inactive)
COc1ccc(CCNC(=O)COC(=O)c2cnc(Cl)c(Cl)c2)cc1	-0.478% (inactive)
CN1CCN(C(=O)C[C@H]2CC[C@H]3[C@@H](COC[C@H](O)CN3CC3CCCC3)O2)CC1	1.07% (inactive)
O=C(C[C@@H]1CC[C@H](NC(=O)NC2CCCCC2)[C@H](CO)O1)NCc1ccc(F)cc1	0.011% (inactive)
O=C(C[C@H]1CC[C@H]2[C@@H](COC[C@@H](O)CN2CC2CCCC2)O1)NCC1CC1	-1.66% (inactive)
C[C@@H]1CN([C@H](C)CO)C(=O)Cc2cc(NC(=O)CCC(F)(F)F)ccc2O[C@@H]1CN(C)CC1CCCCC1	0.143% (inactive)
CC(C)NC(=O)N[C@H]1CC[C@@H](CC(=O)NCc2ccc(Oc3ccccc3)cc2)O[C@@H]1CO	-0.517% (inactive)
